AmpC no deterg – blocks E. coli AmpC beta-lactamase in detergent-free assay. Potency, µM (top dose mostly 57.1 µM), actives largely listed as inhibitors. 0.52% of 330,000 active. P00811. AID 485341. AmpC nitrocefin hydrolysis, absorbance 480 nm, 0.0001% Triton; note: nearly all actives have a fitted effect of over 20% in size
Target sequence (P00811 whole entry, looked up): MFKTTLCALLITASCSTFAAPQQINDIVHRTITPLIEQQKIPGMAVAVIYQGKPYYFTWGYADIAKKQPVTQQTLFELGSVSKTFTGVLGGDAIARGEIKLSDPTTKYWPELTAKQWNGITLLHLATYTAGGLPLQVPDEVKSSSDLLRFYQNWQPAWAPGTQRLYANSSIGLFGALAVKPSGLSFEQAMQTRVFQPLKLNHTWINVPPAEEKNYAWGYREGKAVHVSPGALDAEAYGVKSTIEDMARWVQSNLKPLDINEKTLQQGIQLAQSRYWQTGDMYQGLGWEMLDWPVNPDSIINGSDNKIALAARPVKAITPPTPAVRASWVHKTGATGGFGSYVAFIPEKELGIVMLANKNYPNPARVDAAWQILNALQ
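AmpC (5.3 nM in the dispensed reagent) in 20 mM phosphate pH 7.0 with 0.01% (detergent screen) or 0.0001% Triton X-100 was preincubated with compounds for 15 min at room temperature. Nitrocefin was then added from an 800 uM solution, and hydrolysis was followed at 480 nm.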
AmpC inh detg – blocks E. coli AmpC beta-lactamase in detergent assay; P00811; AmpC hydrolysis of nitrocefin, absorbance 480 nm, 0.01% Triton; Potency, µM (highest dose often 114 µM), actives largely listed as inhibitors; 0.041% of 370,000 active; note: nearly all actives have a fitted effect of over 25% in size
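20 mM phosphate pH 7.0 + 0.01% (detergent screen) or 0.0001% Triton X-100; 5.3 nM AmpC reagent; cpd preinc 15 min RT; nitrocefin (800 uM stock) to start; A480 q20 s × 4 min; Activity was normalised to no-enzyme and no-compound control wells.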
Of the large screens only hits and unclear results are named; the others gave an inactive call. The sample as a whole holds a higher share of hits than the screen did. Calls come from the whole dose curve; as a rule, active = well fitted curve in the direction sought with a large enough effect; inconclusive = small, poorly fitted or top-dose-only effect, or another doubt; inactive = no such curve, though single readings can be large; an effect the other way counts as inactive or inconclusive.

O=C(CCCCCNc1nc(=S)[nH]c2ccccc12)NCCc1c[nH]c2ccccc12	AmpC inh detg inconclusive
Cn1cc(S(=O)(=O)N2CCN(c3cccc(Cl)c3)CC2)c(=O)n(C)c1=O	none
CCC(=O)Nc1ccc(NC(=O)CSc2nnnn2-c2ccc3c(c2)OCCO3)cc1	none
Cc1nn(C)c(C)c1S(=O)(=O)NC1CCCC1	none
CCOC(=O)CSc1nc2nc(C)cc(C)n2n1	AmpC no deterg 10µM, AmpC inh detg inconclusive
CC(NC(=O)C1CCCN(S(=O)(=O)c2cccs2)C1)c1ccccc1 (stereo not given)	AmpC no deterg 3.2µM
Nc1n[nH]c2cc(=O)n(-c3cccc(C(F)(F)F)c3)nc12	none
COc1ccc(CN(C)c2ccc(-c3nc(C)no3)cc2[N+](=O)[O-])cc1	none (no result: AmpC no deterg)
Cc1ccc2c(c1)NC(=O)C(CC(=O)NCCCN1CCCC1)O2 (stereo not given)	none
Cc1cc(N2CCN(C)CC2)nc2ccc(NC(=O)Nc3ccccc3Cl)cc12	none (no result: AmpC no deterg)
CCOC(=O)C1CCN(c2cc(=O)n(-c3ccc(OC)cc3)c(=O)[nH]2)CC1	AmpC no deterg 3.5µM, AmpC inh detg inconclusive
Cc1cc(/C=C(\C#N)C(=O)Nc2ccc(Cl)cc2)c(C)n1-c1ccc(N2CCOCC2)c([N+](=O)[O-])c1	AmpC no deterg 7.9µM
CCOc1ccccc1NC(=O)C(CC)Sc1nc2ccsc2c(=O)n1CCC(=O)O (stereo not given)	none
O=C(CSc1ccsc1[N+](=O)[O-])Nc1cc(F)ccc1F	none
Cn1cc(S(=O)(=O)N2CCN(c3ccccc3)CC2)c(=O)n(C)c1=O	AmpC no deterg 39.8µM
Cc1nn(-c2nnc(NC3CCCCC3)nn2)c(C)c1Br	AmpC inh detg 100µM
CCCCC(=O)NC(=S)Nc1ccc(S(=O)(=O)N2CCCC2)cc1	AmpC no deterg 12.6µM
COc1ccc(C2=NN(C(=O)CSc3cn(C)c4ccccc34)C(c3ccc(OC)cc3)C2)cc1 (stereo not given)	AmpC no deterg 1.58µM, AmpC inh detg inconclusive
O=c1c2ccccc2ncn1-c1ccc(Br)cc1[N+](=O)[O-]	AmpC inh detg inconclusive
COc1cc(Cl)c(S(=O)(=O)NCCc2c(C)[nH]c3c(C)cccc23)cc1Cl	none (no result: AmpC no deterg)
CCOC(=O)/C(=N/Nc1ccccc1)N1CCCc2ccccc21	AmpC no deterg 25µM
CCNc1sc(C(=O)c2cccs2)c(N)c1-c1nc2ccccc2s1	none
CCOc1ccc(N2CC(NS(=O)(=O)c3cccs3)CC2=O)cc1 (stereo not given)	AmpC inh detg inconclusive
CCOc1ccc(C(=O)NCc2nnnn2-c2ccc(C)c(C)c2)cc1OCC	none (no result: AmpC no deterg)
CCOc1cc(C2c3c(-c4cc(C)ccc4O)n[nH]c3C(=O)N2CCCOC(C)C)ccc1O (stereo not given)	none (no result: AmpC no deterg)
Cc1ccc2nc(NC(=O)C3CCN(S(=O)(=O)c4cccs4)CC3)sc2c1	none
CCOc1ccc2nc(SC3CC(=O)N(c4ccccc4)C3=O)sc2c1 (stereo not given)	none
Cc1ccc(NC(=O)Cn2nc(C)c3nn(-c4ccc(Cl)cc4)c(C)c3c2=O)cc1F	none (no result: AmpC no deterg)
CCCC1=Nc2cc(C(=O)NC3CCCCC3)ccc2Sc2ccc(C)cc21	none (no result: AmpC no deterg)
Cn1c(C(=O)N2CCN(Cc3ccccc3)CC2)cc2c(=O)n(C)c3ccccc3c21	none
COc1ccc(CNC(=O)CCc2nc(-c3ccc(C)cc3)no2)c(OC)c1	none (no result: AmpC no deterg)
Cc1ccc2nc(/C(C#N)=C/c3cccc(Br)c3)[nH]c2c1	none (no result: AmpC no deterg)
O=C(Cc1ccc(Nc2nc(=S)[nH]c3ccccc23)cc1)NC1CCCCC1	none
COc1ccc(Nc2cc(C(=O)NCCCN3CCN(c4ccc(OC)cc4)CC3)c3ccccc3n2)cc1	none (no result: AmpC no deterg)
CCc1cccc(NC(=O)c2ccc(CNS(=O)(=O)c3ccc4c(c3)C(C)(C)C(=O)N4C)cc2)c1	none (no result: AmpC no deterg)
Cc1ccc2nc3sc(C(=O)Nc4ccc(F)cc4)cc3cc2c1	none
N#Cc1cc(C(=O)c2cc(Cl)ccc2O)cn(-c2ccccc2)c1=O	none
Cc1nnc(NC(=O)c2c(F)cccc2F)s1	AmpC no deterg 18µM
Cc1ccc(Cl)cc1-n1c(=O)cc(N2CCN(C(=O)c3ccco3)CC2)[nH]c1=O	none
O=C(CN1C(=O)COc2ccc(S(=O)(=O)N3CCCCCC3)cc21)NCCc1ccccc1	none (no result: AmpC no deterg)
CC(=O)n1cc(/C=N/NC(=O)c2cccc(O)c2)c2ccccc21	AmpC no deterg 11µM
CCN1CCN(C(=O)c2cc3c(=O)n(C)c4ccccc4c3n2C)CC1	AmpC no deterg 11µM, AmpC inh detg inconclusive
Cc1cc2oc(=O)cc(CSc3nc(N)cc(N)n3)c2cc1C(C)C	AmpC no deterg 2.8µM
C=CCn1c(=NC(=O)C2CCCCC2)sc2cc(NC(C)=O)ccc21	AmpC no deterg 3.98µM, AmpC inh detg inconclusive
CCOc1ccc(C2=C(C(=O)CC)Sc3nncn3N2C(=O)CC)cc1	none (no result: AmpC no deterg)
O=C(/C=C/c1ccco1)Nc1ccc(-c2nc3ccccc3[nH]2)cc1	AmpC no deterg 35.5µM
COc1cc(C)ccc1OCCSc1nc2ccc(NC(=O)c3ccco3)cc2s1	none (no result: AmpC no deterg)

Source: PubChem (National Center for Advancing Translational Sciences (NCATS))
